Screening data deposited in PubChem BioAssay by The Scripps Research Institute Molecular Screening Center.
In the library only some 3.4% were active in any assay of this set; here they are far more common.
GPR151 activ: activators of human GPR151, primary screen, cell-based, PathHunter beta-arrestin, luminescence. G-protein coupled receptor 151 (Homo sapiens), Q8TDV0. PathHunter beta-arrestin GPR151 cells. activation, % at 11.2 µM. hit rate 1% among 650,000. AID 1508602, 2020; in the data active = activation above about 4.9%
TEAD-YAP inh: TEAD-YAP interaction inhibition, primary screen, TEAD-YAP interaction inhibitor project, luminescence, HEK-TIYL cells; AID 1259422, 2018; inhibition, % at 9.12 µM; hit rate 1.4% among 640,000; TEAD-Gal4/YAP UAS-luciferase luminescence; in the data active = inhibition above about 32%
FBW7 act: FBW7 E3 ligase activators, primary screen, biochemical, AlphaScreen, human; F-box/WD repeat-containing protein 7 (Homo sapiens), Q969H0; AlphaScreen FBW7–phospho-cyclin E peptide binding, activator screen; normalized activity (activation), % at 26.1 µM; hit rate 0.13% among 650,000; AID 1259310, 2017; in the data active = normalized activity above about 1.9%;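 note: purified mutant Fbw7 with reduced substrate affinity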
MITF inh: MITF inhibitors, primary screen, biochemical, AlphaScreen, human. Microphthalmia-associated transcription factor (Homo sapiens), O75030. AlphaScreen MITF homodimerization, bead proximity signal. inhibition, % at 2.6 µM. hit rate 0.91% among 650,000. AID 1259374, 2018; in the data active = inhibition above about 50%
Target sequence (O75030 whole entry, looked up): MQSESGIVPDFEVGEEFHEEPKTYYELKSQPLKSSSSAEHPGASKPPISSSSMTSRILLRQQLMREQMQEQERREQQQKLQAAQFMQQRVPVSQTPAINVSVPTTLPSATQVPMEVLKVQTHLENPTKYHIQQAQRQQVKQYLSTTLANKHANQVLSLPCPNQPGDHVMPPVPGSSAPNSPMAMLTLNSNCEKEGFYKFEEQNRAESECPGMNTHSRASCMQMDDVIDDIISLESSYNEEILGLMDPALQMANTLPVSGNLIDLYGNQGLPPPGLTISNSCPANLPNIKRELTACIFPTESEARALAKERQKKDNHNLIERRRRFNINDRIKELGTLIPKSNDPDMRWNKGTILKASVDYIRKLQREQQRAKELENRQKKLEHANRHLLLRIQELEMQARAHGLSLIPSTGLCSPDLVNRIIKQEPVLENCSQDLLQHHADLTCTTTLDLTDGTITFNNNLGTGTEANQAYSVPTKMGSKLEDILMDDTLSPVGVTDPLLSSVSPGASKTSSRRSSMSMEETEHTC
Hits are given with their value; n = inactive; ! = not confirmed by another sample.

SMILES	GPR151 activ	TEAD-YAP inh	FBW7 act	MITF inh
COc1ccc(Nc2nc(Nc3ccc(OC)cc3)nc(Sc3nc4ccccc4s3)n2)cc1	n	n	n	n
CCCc1cc2c(=O)c(-c3ccc4c(c3)OCCCO4)c(C)oc2cc1OCC(N)=O	n	n	n	n
CS(=O)(=O)c1cncnc1C1CCCN(C(=O)N2CCCC2)C1 (configuration not stated)	n	n	n	n
Cc1nc(CSc2cc(-c3ccccc3)ncn2)cs1	n	n	n	n
COc1cc(C=C2C(=O)NC(=O)NC2=O)ccc1OCc1cccc(C(=O)O)c1	n	81	n	n
CC(=O)N(C1=C(N2CCCC2)C(=O)c2ccccc2C1=O)c1cccc(F)c1	n	42	n	n
O=C1c2ccccc2C(O)(c2ncc[nH]2)N1Cc1ccccc1 (configuration not stated)	n	n	n	n
Cc1cc(Cn2cnc3ccccc32)c(C)cc1Cn1cnc2ccccc21	n	36	n	n
O=C(CSc1nc2c(c(=O)n1-c1ccc(Br)cc1)SCC2)N1CCN(c2ccccc2)CC1	n	n	n	n
CCN1/C(=C/c2cc(C)[n+](CCO)c(C)c2)Sc2ccccc21	n	33.2	n	n
Cc1cccc(-n2c(C)cc(C(=O)OCc3c(C)noc3C)c2C)c1	n	41.2	n	n
CCOC(=O)C1=C(Cc2ccc(OC)cc2)C(=O)c2ccccc2C1=O	n	46	n	n
COc1ccc(/C(O)=C2\C(=O)C(=O)N(Cc3ccncc3)C2c2ccc(Cl)cc2)cc1 (configuration not stated)	n	n	n	n
Cc1cncc2cccc(NC3CCN(C(=O)C(N)c4ccc(Cl)cc4)CC3)c12 (configuration not stated)	n	n	n	n
O=C(Nc1ccc(Oc2ccccc2)cc1)c1ccc(F)c(S(=O)(=O)NCc2ccc(F)cc2)c1	n	42	n	n
Cc1ccc(/C=C2/CN(C)C/C(=C/c3ccc(C)o3)C2=O)o1	n	n	n	n
Oc1ccc(Nc2nccn3c(-c4cccc(F)c4)cnc23)cc1	n	65	n	n
CC(=O)N1CCSc2cc(S(=O)(=O)N3CCC(Cc4ccccc4)CC3)ccc21	n	54.5	n	n
CC(C)c1ccc(OCC(=O)Nc2nccs2)cc1	n	81	n	n
Cc1ccc(OCC(=O)Nc2cccc(C(=O)O)c2)c(Br)c1	n	98	n	n
CC(=O)Nc1ccc(NC(=O)CSc2nnc(-c3ccncc3)n2C)cc1	n	n	n	n
c1cncc(CNc2nc(NCc3cccnc3)c3ncn(-c4ccsc4)c3n2)c1	n	n	n	n
Cc1ccc(Cl)c(NC(=O)C2CCN(c3nc(C)cc(C)n3)CC2)c1	n	n	n	n
COc1cccc2sc(Nc3nnc(-c4ccccc4Cl)o3)nc12	n	46.3	n	n
Cc1ccc(-n2[nH]c(C)c(C=Nc3c(Cl)cc(Cl)cc3Cl)c2=O)cc1C	n	n	n	n
SMILES	GPR151 activ	TEAD-YAP inh	FBW7 act	MITF inh
COC(=O)c1ccc(/C=C/C(=O)c2ccc3c(c2)OCCO3)cc1	n	n	n	n
CC(C)CC(O)c1ccc2c(c1)CN(CC1CC1)CCO2 (configuration not stated)	n	n	n	n
COc1ccc(-c2noc(CN(C(=O)c3ccc(OC)c([N+](=O)[O-])c3)C(C)C)n2)cc1	n	n	n	n
C=CCn1c(=O)c2c(nc3n(-c4ccccc4C)c(C)cn23)n(C)c1=O	n	n	2.1	n
O=C(N/N=C/c1ccc(Br)cc1)c1cnccn1	n	n	n	n
Nc1oncc1-c1ccc(NC(=O)C2COc3ccccc3C2)cc1 (configuration not stated)	n	n	n	n
COc1cc(CN2CCN(Cc3ccc(C)cc3)C(CCO)C2)cc(OC)c1 (configuration not stated)	n	n	n	n
O=C(Nc1ccccc1F)N[C@H]1C[C@H]2C(=O)N[C@@H](CO)C(=O)N2C1	n	n	n	n
O=C1NC(c2ccc(-c3ccccc3)cc2)Nc2ccccc21 (configuration not stated)	n	40	n	n
CC(=O)c1ccc(-c2ccc(N)c(C(=O)c3ccccc3)c2)cc1	n	58	n	n
CCN(CC)c1cc(-c2ccccn2)nc(-c2ccccc2)n1	n	n	n	n
COc1ccc(NC(=O)COc2c(C)ccc(C)c2C)cc1	n	46	n	n
O=C1CCCN1CCn1cnc2c(NCc3nc4ccccc4[nH]3)nc(Nc3ccc4ncccc4c3)nc21	n	59	n	n
COc1ccc(/C(C)=N/NC(=S)NCCc2ccccc2)c(O)c1	n	n	n	87
O=C(Nc1ccc(Nc2ccccc2)cc1)c1ccc(C(=O)c2ccccc2)o1	n	43	n	n
CCC[n+]1cccc2ccc3cccnc3c21	n	53.8	n	n
CCOc1cc(C#N)ccc1OCc1ccc(C(=O)O)cc1	n	n	n	n
c1cn2c(-c3ccsc3)cnc2c(Nc2ccc3[nH]ccc3c2)n1	n	56	n	n
CCOc1cc(C(Nc2cccnc2)c2ccc3cccnc3c2O)ccc1O (configuration not stated)	n	n	n	n
CCOc1ccc(-c2n[nH]c3c2C(c2ccc(F)cc2)NC3=O)cc1 (configuration not stated)	n	n	n	n
OC1CCN(c2cc(F)cc(-c3ccnc(Nc4ccc(-n5cnc(-c6ccccn6)n5)cc4)n3)c2)CC1	n	84.7	n	n
CC1(C)CC(=O)C(C(C2=C(O)CC(C)(C)CC2=O)c2ccc(O)cc2)C(=O)C1 (configuration not stated)	n	n	n	n
CC(=O)N1CCC2(CC1)N=C(C)C(c1ccc(C(F)(F)F)cc1)=N2	n	n	n	n
O=c1c(SCc2c(F)cccc2Cl)nccn1-c1ccc2c(c1)OCCO2	n	n	n	n
COc1ccccc1N1CCN(c2ncnc3c2c(-c2ccccc2)cn3-c2ccccc2)CC1	n	n	n	n
SMILES	GPR151 activ	TEAD-YAP inh	FBW7 act	MITF inh
COc1ccccc1/C=C/c1nn2c(Cn3cnc4ccccc43)nnc2s1	n	48	n	n
O=C(Nc1ccc2oc(-c3cccc4c(Br)cccc34)nc2c1)c1ccccc1[N+](=O)[O-]	n	43	n	n
Cc1ccc(/C=N/NC(=O)CCc2c(C)n[nH]c2C)cc1	n	33	n	n
CCCn1nnnc1SCC(=O)Nc1cccc(NC(=O)CC)c1	n	n	n	n
CCOC(=O)N1CCN(c2c(N3CCN(c4ccc(F)cc4)CC3)c(=O)c2=O)CC1	n	n	n	n
CCN(CC)c1cc(-c2ccccn2)nc(-c2ccccn2)n1	n	85.6	n	113.2
CCOc1ccc(-c2nnc(SCC(N)=O)n2-c2ccccc2)cc1	n	n	n	n
Cn1nnnc1Sc1ccc([N+](=O)[O-])c2cnccc12	n	35	n	n
CCOC(=O)c1ccccc1Nc1cn(C(C)=O)c2ccccc12	n	52	n	n
COC(=O)c1ccccc1NC(=S)Nc1ccc(OC)c(OC)c1	n	n	n	n
CC(=O)Nc1sc2c(c1C(N)=O)CCN(C(C)=O)C2	n	n	n	n
